# Laboratory results: PubChem BioAssay (NCATS)
# Inconclusive results are not listed. A number with no mark means an inactive call. The source made the active and inactive calls. The call rests on the fitted dose curve; in most records, active means well fitted curve in the direction sought with a large enough effect; inconclusive means small, poorly fitted or top-dose-only effect, or another doubt; inactive means no such curve, though single readings can be large; an effect the other way counts as inactive or inconclusive.
# Legend:
# [1] = BET inhibitor-based combinations targeting novel dependencies in MECOM-rearranged (r) AML: SET-2 cell line (AID 2202231); conditions: SET-2 AML cells viability, CellTiter-Glo luminescence, 48 h; viability: active compounds read low, concentration not given here; further: nearly all actives have a fitted effect of over 35% in size;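 on viability: plate controls were DMSO treated cells for no effect and wells without cells for full effect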
# Procedure, shortened: (§1)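 Each compound was tested at eleven concentrations on cells seeded at 500/well. After two days' incubation, ATP-based luminescence reported viability; responses relative to DMSO and blank wells yielded AUC and cell-line-centred Z-AUC.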
# [2] = BET inhibitor-based combinations targeting novel dependencies in MECOM-rearranged (r) AML: OCI-AML3 cell line (AID 2202232); conditions: CellTiter-Glo luminescence, 48 h; Potency: OCI-AML3 viability; series mostly up to 46 µM; further: nearly all actives have a fitted effect of over 35% in size
# Procedure, shortened: as §1
# [3] = BET inhibitor-based combinations targeting novel dependencies in MECOM-rearranged (r) AML: MV-4-11 cell line (AID 2202233); conditions: MV-4-11 AML viability, CellTiter-Glo luminescence, 48 h; series mostly up to 46 µM; further: nearly all actives have a fitted effect of over 45% in size
# Procedure, shortened: (§2)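 First, 500 cells per well were seeded; next, drugs were pinned as 11-point doses; then plates sat 48 hr in the incubator; finally CellTiter-Glo was added and luminescence read, with AUC and Z-AUC computed.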
# [4] = BET inhibitor-based combinations targeting novel dependencies in MECOM-rearranged (r) AML: HNT-34 cell line (AID 2202234); conditions: HNT-34 AML viability, CellTiter-Glo luminescence, 48 h; series mostly up to 46 µM; further: nearly all actives have a fitted effect of over 35% in size
# Procedure, shortened: as §2
# [5] = BET inhibitor-based combinations targeting novel dependencies in MECOM-rearranged (r) AML: UCSD-AML1 cell line (AID 2202235); conditions: UCSD-AML1 AML cells viability, CellTiter-Glo, 48 h; series mostly up to 46 µM; further: nearly all actives have a fitted effect of over 40% in size
# Procedure, shortened: as §2
# [6] = BET inhibitor-based combinations targeting novel dependencies in MECOM-rearranged (r) AML: AML-191 cell line (AID 2202236; further: nearly all actives have a fitted effect of over 35% in size); conditions: AML-191 viability, CellTiter-Glo luminescence, 48 h; series mostly up to 46 µM
# Procedure, shortened: as §1
# [7] = BET inhibitor-based combinations targeting novel dependencies in MECOM-rearranged (r) AML: AML-194 cell line (AID 2202237; further: nearly all actives have a fitted effect of over 40% in size); conditions: AML-194 (MECOM-r AML) viability, CellTiter-Glo, 48 h; series mostly up to 46 µM
# Procedure, shortened: as §1
# Potency means the concentration at half of the fitted maximal effect.
SMILES,Potency [1],Potency [2],Potency [3],Potency [4],Potency [5],Potency [6],viability [1] [%],Potency [7]
COc1ccc([C@@H](O)[C@@H](C)Oc2ccc([C@H]3O[C@H](c4ccc(O[C@H](C)[C@H](O)c5ccc(OC)c(OC)c5)c(OC)c4)[C@H](C)[C@H]3C)cc2OC)cc1OC,13200 nM (active),1050 nM (active),4170 nM (active),23500 nM (active),18600 nM (active),18600 nM (active),,
CCN[C@H]1C[C@H](C)S(=O)(=O)c2sc(S(N)(=O)=O)cc21,,inactive,inactive,inactive,inactive,inactive,114,inactive
CN1CC(=O)N2[C@H](c3ccc4c(c3)OCO4)c3[nH]c4ccccc4c3C[C@@H]2C1=O,,inactive,inactive,inactive,inactive,inactive,116,inactive
C[C@H](NC(=O)CCC(F)(F)F)C(=O)N[C@@H]1C(=O)N(CCO)c2ncccc2-c2ccccc21,,inactive,inactive,inactive,inactive,inactive,95.9,inactive
Cc1nnn(C)c1-c1cnc2c3ccc(C(C)(C)O)cc3n([C@H](c3ccccc3)C3CCOCC3)c2c1,14.8 nM (active),5.9 nM (active),4.2 nM (active),29.5 nM (active),26.3 nM (active),26.3 nM (active),,66.1 nM (active)
O=C(/C=C/c1ccc2ccc(C(F)(F)F)cc2n1)c1ccncc1,2630 nM (active),1860 nM (active),1050 nM (active),1320 nM (active),1660 nM (active),1860 nM (active),,2350 nM (active)
